Test results from the supplement of paper PMC10981050.
Values joined by “and” are separate entries in the source; they are usually repeats but may differ in a detail not shown here. Equal entries are not always repeated. Structures can show the parent of a compound that is named as a salt.

Assays:
Assay in all cases: cell viability relative to vehicle control; higher = less cytotoxic
Settings in all cases: 10 µM
[1] = test system: K562
Outline: (§1)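 Screening covered the Selleck bioactive, kinase and epigenetic probe libraries, less identity-inconsistent compounds, on CRISPR-edited mutant clones and isogenic wild-type clones of four leukaemia lines. Cells, at 2000 per well in 50 µL medium, received a single 10 µM acoustically dispensed dose. After 48 h the supernatant was removed and CellTiter-Glo luminescence was read. Viability was analysed in Genedata Screener as percent of the on-plate vehicle control.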

[2] = test system: MARIMO
Outline: as §1

[3] = test system: MOLM14
Outline: as §1

[4] = test system: OCI-AML2
Outline: as §1

| SMILES | cell viability ([1]; SRSF2 genotype: SRSF2 P95H/wt) | cell viability ([1]; SRSF2 genotype: SRSF2 wt/wt) | cell viability ([2]; SRSF2 genotype: SRSF2 P95H/wt) | cell viability ([2]; SRSF2 genotype: SRSF2 wt/wt) | cell viability ([3]; SRSF2 genotype: SRSF2 P95H/wt) | cell viability ([3]; SRSF2 genotype: SRSF2 wt/wt) | cell viability ([4]; SRSF2 genotype: P95H/wt) | cell viability ([4]; SRSF2 genotype: wt/wt) |
| --- | --- | --- | --- | --- | --- | --- | --- | --- |
| CC(C)(O)CNc1ncc(-c2ccnc(Nc3ccnc(Cl)c3)n2)c(CC2CC2)n1 | 41.9% and 40.5% | 36.9% | 39.5% | 41.2% | 8.93% | 9.79% | 5.49% | 12.8% |
| CCN(CC)CC(=O)Oc1ccc(NC(C)=O)cc1 [Propacetamol hydrochloride] | 90.2% and 83.3% | 86.5% | 94.2% | 90.2% | 93.6% | 94.7% | 86.4% | 96.7% |
| O=C(O)c1cc(/N=N/c2ccc(O)c(C(=O)O)c2)ccc1O [Olsalazine Sodium] | 86.9% and 86% | 81.6% | 88.2% | 92.2% | 85.2% | 88.4% | 94.1% | 90.1% |
| CNS(=O)(=O)C[C@H]1CC[C@H](N(C)c2[nH]cnc3nccc2-3)CC1 [Oclacitinib maleate] | 95.6% and 99.2% | 103% | 95.5% | 102% | 55.9% | 73% | 77.5% | 72.5% |
| Cn1ncc(Cl)c1-c1cc(C(=O)N[C@H](CN)Cc2ccc(F)c(F)c2)oc1Cl | 73.1% and 71.1% | 79.8% | 64.1% | 59.3% | 31.9% | 31.4% | 51.1% | 50.4% |
| Cc1ncc(CCCN(C)C)cc1Nc1ncc2c(n1)-c1ccc(C(F)(F)F)cc1NC(=S)C2 | 46.2% and 57.9% | 54.3% | 49.5% | 44.5% | 18.3% | 8.47% | 16.3% | 21.1% |
| O=C(O)Cc1cccc2ccccc12 [Potassium 1-Naphthaleneacetate] | 92.5% and 95.9% | 97% | 97.4% | 97.8% | 90.8% | 95.4% | 103% | 98.8% |
| Cn1cc(C2=C(c3cccc(N)c3)C(=O)NC2=O)c2ccccc21 | 51.4% and 36.7% | 58.5% | 65.4% | 86% | 59.8% | 72.1% | 78.8% | 101% |
| O=C(O)CCCN1CCC(O[C@@H](c2ccc(Cl)cc2)c2ccccn2)CC1 [Bepotastine Besilate] | 89.5% and 84.3% | 84.8% | 86.5% | 97.8% | 90.9% | 93.3% | 82.6% | 86.2% |
| CC(C)n1c(/C=C/C(O)CC(O)CC(=O)O)c(-c2ccc(F)cc2)c2ccccc21 (configuration not stated) [Fluvastatin sodium (Lescol)] | 80.8% and 90.5% | 69.6% | 45.5% | 46.6% | 77.7% | 89.3% | 36.8% | 46.5% |
| N#CSc1cc(SC#N)c(N)nc1N | 8.53% and 15.5% | 33.9% | 4.65% | 1.5% | 3.35% | 0.44% | 0.31% | 0.95% |
| CCCOc1ccc(CCc2nc3cc(-c4c(C)noc4C)ccc3n2CCN2CCOCC2)cc1 | 81.1% and 91% | 84.9% | 80.3% | 76.7% | 60.3% | 65% | 59.1% | 73.5% |
| CC(C)CC(NC(=O)C(Cc1ccccc1)CC(O)C(Cc1ccccc1)NC(=O)OC(C)(C)C)C(=O)NC(Cc1ccccc1)C(N)=O (configuration not stated) | 106% and 109% | 111% | 106% | 99.5% | 108% | 106% | 112% | 120% |
| CCN1CCN(C(=O)N[C@@H](C(=O)N[C@@H]2C(=O)N3C(C(=O)O)=C(CSc4nnnn4C)CS[C@H]23)c2ccc(O)cc2)C(=O)C1=O [Cefoperazone (Cefobid)] | 100% and 97.5% | 91.7% | 104% | 101% | 98.1% | 97.3% | 100% | 104% |
| O=C(/C=C/c1ccc(O)cc1)C1=C(O)[C@](O)([C@@H]2O[C@H](CO)[C@@H](O)[C@H](O)[C@H]2O)C(O)=C(/C=C2/C(=O)C(C(=O)/C=C/c3ccc(O)cc3)=C(O)[C@@](O)([C@@H]3O[C@H](CO)[C@@H](O)[C@H](O)[C@H]3O)C2=O)C1=O [Safflower Yellow] | 97.2% and 89.1% | 90.4% | 91.5% | 98.8% | 90.4% | 94.9% | 97.7% | 90.5% |
| C/C1=C2N=C(/C=C3N=C(/C(C)=C4\[N-]C(C(CC(N)=O)C4(C)CCC(=O)NCC(C)OP(=O)([O-])OC4C(CO)OC(n5cnc6cc(C)c(C)cc65)C4O)C4(C)N=C1C(CCC(N)=O)C4(C)CC(N)=O)C(CCC(N)=O)C\3(C)C)C(CCC(N)=O)C/2(C)CC(N)=O.[CH3-].[Co+3] (configuration not stated) [Methylcobalamin] | 89.6% and 88.5% | 101% | 88.4% | 88.6% | 90.8% | 94.3% | 95.2% | 97% |
| OCc1ccccc1O[C@@H]1O[C@H](CO)[C@@H](O)[C@H](O)[C@H]1O [Salicin (Salicoside, Salicine)] | 101% and 103% | 110% | 103% | 106% | 99.7% | 104% | 105% | 112% |
| CC1OC(OC2C(CO)OC(OCC3OC(OC(=O)C45CCC(C)(C)CC4C4=CCC6C7(C)CCC(OC8OCC(O)C(O)C8O)C(C)(CO)C7CCC6(C)C4(C)CC5)C(O)C(O)C3O)C(O)C2O)C(O)C(O)C1O (configuration not stated) [Hederacoside D] | 98.3% and 104% | 101% | 95.7% | 103% | 105% | 99.3% | 97% | 103% |
| C=C(C)[C@@H]1CC[C@]2(C(=O)O)CC[C@]3(C)[C@H](CC[C@@H]4[C@@]5(C)CC[C@H](O[C@@H]6OC[C@H](O)[C@H](O)[C@H]6O[C@@H]6O[C@@H](C)[C@H](O)[C@@H](O)[C@H]6O)[C@@](C)(CO)[C@@H]5CC[C@]43C)[C@@H]12 [Pulchinenoside A] | 97.5% and 96.7% | 92% | 93.9% | 106% | 102% | 96.6% | 94.6% | 105% |
